Active and inactive are the calls of the source. Unless noted, how the calls were made is not given here.
How the values were obtained:
[1] = resazurin metabolic signal in HepG2 cells – cell-based, resazurin fluorescence, 24 h, PK04 Diversity Set, profiling panel (AID 1172); settings: HepG2 viability, higher = more signal
[2] = budding yeast growth changes without added modifier – OD600, strain BY4716, 24 h, basal condition, primary screen (AID 1173); settings: S. cerevisiae BY4716 growth, OD600, 24 h; higher = more signal, called active from +8 up or from −8 down
[3] = viability profiling in MM1S myeloma cells – cell-based, resazurin fluorescence, basal, 24 h, PK04 Diversity Set, profiling panel (AID 1174); settings: higher = more signal, called active from +8 up or from −8 down;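 further: MM1S multiple myeloma cell line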
[4] = biological target: Dihydroorotate dehydrogenase (quinone), mitochondrial (Plasmodium falciparum (isolate 3D7)) (UniProt Q08210); experiment: inhibition of P. falciparum DHODH – biochemical, C-terminal His tag, absorbance 600 nm, primary screen (AID 1175); settings: PfDHODH enzyme, DCIP absorbance 600 nm; higher = more signal, called active from +8 up or from −8 down;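 further: recombinant parasite enzyme with a five histidine tag at its C terminus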
[5] = inhibition of PAO1 biofilm formation – strain PAO1, LB-PBS medium, absorbance 600 nm, primary screen (AID 1176); settings: P. aeruginosa PAO1 growth/biofilm, A600, 12 h; higher = more signal
[6] = growth modulation of vineyard yeast isolate – strain RM11-1a, OD600, basal, 24 h, primary screen (AID 1177);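 further: cultures grown under basal conditions with no added stressor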; settings: S. cerevisiae RM11-1a growth, OD600, 24 h; higher = more signal, called active from +8 up or from −8 down
[7] = growth of efflux-deficient E. coli DRC39 – strain DRC39, OD650, 24 h, E. coli filamentation inducers, primary screen (AID 1178);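 further: growth measured as culture turbidity by optical density at 650 nm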; settings: E. coli DRC39 acrAB, higher = more signal, called active from +8 up or from −8 down
[8] = growth of efflux-deficient E. coli DRC39 – strain DRC39, OD650, 48 h, E. coli filamentation inducers, primary screen (AID 1179);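 further: screen aims at cell division blockers that make cells filament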; settings: E. coli DRC39 delta-acrAB growth, higher = more signal, called active from +8 up or from −8 down
[9] = viability profiling in RPMI8226 myeloma cells – cell-based, resazurin fluorescence, basal, 24 h, PK04 Diversity Set, profiling panel (AID 1180); settings: higher = more signal;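 further: RPMI8826 multiple myeloma cell line at 5000 cells per well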
[10] = biological target: E3 ubiquitin-protein ligase XIAP (Homo sapiens) (UniProt P98170); experiment: small molecules binding XIAP protein – biophysical, small-molecule microarray, fluorescence 635 nm, primary screen (AID 1181); settings: higher = more signal;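 further: score merges 667 nm emission and signal to noise over triplicate slides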
[11] = system: XIP peptide (Xip251-270) binding; experiment: XIP fragment 251-270 binding compounds – biochemical, small-molecule microarray, fluorescence 635/667 nm, 0.1 µg/mL protein, primary screen (AID 1182); settings: fluorescent protein binding, 635 nm, higher = more signal, called active from +8 up or from −8 down
XIP peptide (Xip251-270) = experiment: compounds binding XIP fragment 251-270 – biochemical, small-molecule microarray, fluorescence 635/667 nm, 0.5 µg/mL protein, primary screen (AID 1183); settings: fluorescence 635 nm, higher = more signal
[12] = blood-stage malaria parasite viability loss – strain 3D7, DAPI fluorescence, 100 nL, primary screen (AID 1184);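 further: parasites grown inside human red blood cells in medium with human serum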; settings: P. falciparum 3D7 growth, 3 d, higher = more signal
[13] = biological target: Homeobox protein Hox-A13 (Mus musculus) (UniProt Q62424); experiment: disruptors of Hoxa13 oligonucleotide interaction – biochemical, fluorescence polarization, labeled oligonucleotide, primary screen (AID 1185); settings: Hoxa13:DNA binding, 15 min, higher = more signal, called active from +8 up or from −8 down
[14] = blockers of DNA damage checkpoint Chk1 activation – imaging, HeLa, hydroxyurea, phospho-Chk1 antibody, percent positive cells, primary screen (AID 1186); settings: hydroxyurea-induced phospho-Chk1 immunofluorescence imaging, higher = more signal
[15] = blockers of DNA damage checkpoint Chk1 activation – imaging, HeLa, hydroxyurea, phospho-Chk1 nuclear intensity, primary screen (AID 1187); settings: hydroxyurea-induced phospho-Chk1 immunofluorescence imaging, higher = more signal

Chain of E3 ubiquitin-protein ligase XIAP (Homo sapiens) (P98170 whole entry, looked up, the tested form may be a part): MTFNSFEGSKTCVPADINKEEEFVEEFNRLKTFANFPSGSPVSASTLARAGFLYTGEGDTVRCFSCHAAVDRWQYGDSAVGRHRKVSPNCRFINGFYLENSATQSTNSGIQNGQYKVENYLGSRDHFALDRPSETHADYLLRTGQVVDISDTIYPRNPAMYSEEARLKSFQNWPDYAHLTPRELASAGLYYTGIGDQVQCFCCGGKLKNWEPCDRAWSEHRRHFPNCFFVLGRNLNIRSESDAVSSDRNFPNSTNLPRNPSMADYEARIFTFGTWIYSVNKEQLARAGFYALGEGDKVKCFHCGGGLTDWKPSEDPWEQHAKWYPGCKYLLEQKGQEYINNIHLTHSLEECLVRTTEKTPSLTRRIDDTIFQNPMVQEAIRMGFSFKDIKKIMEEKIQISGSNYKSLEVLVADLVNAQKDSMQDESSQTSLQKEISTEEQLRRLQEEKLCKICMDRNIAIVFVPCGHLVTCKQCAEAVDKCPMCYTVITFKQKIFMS
Chain of Homeobox protein Hox-A13 (Mus musculus) (Q62424 whole entry, looked up): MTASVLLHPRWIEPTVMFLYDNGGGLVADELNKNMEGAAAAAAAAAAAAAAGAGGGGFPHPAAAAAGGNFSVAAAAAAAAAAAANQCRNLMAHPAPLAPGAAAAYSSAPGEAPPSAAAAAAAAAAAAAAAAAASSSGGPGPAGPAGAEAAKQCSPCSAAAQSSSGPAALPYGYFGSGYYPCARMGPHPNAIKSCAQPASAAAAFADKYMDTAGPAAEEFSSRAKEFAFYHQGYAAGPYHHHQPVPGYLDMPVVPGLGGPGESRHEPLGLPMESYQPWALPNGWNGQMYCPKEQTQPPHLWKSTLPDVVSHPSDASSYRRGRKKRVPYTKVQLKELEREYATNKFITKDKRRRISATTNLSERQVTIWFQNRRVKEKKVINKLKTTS
Chain of Dihydroorotate dehydrogenase (quinone), mitochondrial (Plasmodium falciparum (isolate 3D7)) (Q08210 whole entry, looked up): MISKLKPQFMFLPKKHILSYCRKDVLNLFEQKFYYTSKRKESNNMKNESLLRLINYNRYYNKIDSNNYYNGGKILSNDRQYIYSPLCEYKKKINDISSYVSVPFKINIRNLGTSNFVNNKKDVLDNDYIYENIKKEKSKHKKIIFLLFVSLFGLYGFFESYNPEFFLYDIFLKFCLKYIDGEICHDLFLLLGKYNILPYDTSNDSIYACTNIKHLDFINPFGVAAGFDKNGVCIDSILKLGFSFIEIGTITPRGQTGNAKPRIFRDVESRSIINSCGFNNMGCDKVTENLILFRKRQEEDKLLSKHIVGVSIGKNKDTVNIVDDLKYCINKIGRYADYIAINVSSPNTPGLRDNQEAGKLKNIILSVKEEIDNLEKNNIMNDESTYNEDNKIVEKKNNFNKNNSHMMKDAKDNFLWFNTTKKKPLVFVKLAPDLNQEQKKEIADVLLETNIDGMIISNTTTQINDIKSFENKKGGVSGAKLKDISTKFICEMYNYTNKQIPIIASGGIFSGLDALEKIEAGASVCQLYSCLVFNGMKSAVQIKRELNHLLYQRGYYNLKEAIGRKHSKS

Row | Structure (SMILES) | z-score [1] | z-score [2] | z-score [3] | composite z-score [4] | z-score [5] | z-score [6] | z-score [7] | z-score [8] | z-score [9] | composite z-score [10] | composite z-score [11] | composite z-score (XIP peptide (Xip251-270)) | z-score [12] | z-score [13] | z-score [14] | z-score [15]
1 | CC(C)CNC(=O)[C@@]1(Cc2ccccc2I)c2ccccc2C(=O)N(C2CCCCC2)[C@H]1c1ccc(CO)cc1 | -0.462 | 0.408 (inactive) | -0.424 (inactive) | 0.193 (inactive) | 0.348 (inactive) | -0.199 (inactive) | -0.113 (inactive) | -0.0397 (inactive) | -0.124 | -0.0789 | 2.15 (inactive) | 0.696 | -1.15 | -3.77 (inactive) | 0.145 (inactive) | -0.0021 (inactive)
2 | C=CCC(OC(C)=O)[C@@H]1[C@@H](N(Cc2ccc(-c3cccc(C(F)(F)F)c3)o2)C(=O)c2ccc(C)cc2)c2cc(OCCCO)ccc2N1C(=O)Cc1ccc2ccccc2c1 (some centres undefined) | 0.358 | -0.219 (inactive) | 0.837 (inactive) | -0.802 (inactive) | -0.312 (inactive) | 0.476 (inactive) | -0.333 (inactive) | 0.409 (inactive) | 1.22 | -0.0286 | 0.332 (inactive) | -0.0506 | 0.337 | -0.62 (inactive) | -0.385 (inactive) | -0.709 (inactive)
3 | O=C1N[C@@H](Cc2ccccc2)C(=O)N2[C@@H]1C[C@@H](C(=O)O)[C@H]2c1cccc(OCCO)c1 | -1.6 | 0.165 (inactive) | -0.0089 (inactive) | -2.58 (inactive) | 0.0499 (inactive) | 0.346 (inactive) | 0.395 (inactive) | 0.993 (inactive) | -0.277 | -0.102 | 0.779 (inactive) | 0.465 | 0.193 | -3.04 (inactive) | -0.22 (inactive) | 0.101 (inactive)
4 | CC(C)NC(=O)[C@@]1(C)c2ccccc2C(=O)N(Cc2cc(C(F)(F)F)cc(C(F)(F)F)c2)[C@H]1c1ccc(CO)cc1 | 0.121 | 0.0934 (inactive) | -1.21 (inactive) | 0.356 (inactive) | 0.224 (inactive) | 0.784 (inactive) | 0.162 (inactive) | 0.23 (inactive) | -0.148 | 0.0868 | 0.281 (inactive) | 0.427 | -1.54 | -3.76 (inactive) | -0.281 (inactive) | -0.197 (inactive)
5 | Cc1ccccc1C(O)C1C=CC2C(=O)N(c3ccccc3)C(=O)C2N1Nc1ccc(C(C)C)cc1 (centres undefined) | -1.7 | -0.945 (inactive) | -1.31 (inactive) | 1.82 (inactive) | 0.807 (inactive) | 1.93 (inactive) | -0.765 (inactive) | -1.14 (inactive) | -1.06 | 1.24 | 0.167 (inactive) | 0.599 | -0.739 | -1.77 (inactive) | 0.524 (inactive) | 0.118 (inactive)
6 | COC(=O)C(CC#Cc1ccc2c(c1)[C@]1(C(=O)N2)[C@H](C(=O)Nc2nc3ccccc3s2)[C@H]2C(=O)O[C@H](c3ccccc3)[C@H](c3ccccc3)N2[C@@H]1c1ccccc1OCCO)C(=O)OC | 0.522 | 0.839 (inactive) | -0.334 (inactive) | -4.92 (inactive) | 2.47 (inactive) | 2.1 (inactive) | -0.0715 (inactive) | 0.037 (inactive) | -1.1 | 0.472 | 1.5 (inactive) | 0.815 | -2.02 | 2.38 (inactive) | 0.0018 (inactive) | 0.304 (inactive)
7 | COC(=O)C(CC#Cc1ccc2c(c1)[C@]1(C(=O)N2)[C@H](c2ccc(OCCO)cc2)N2[C@H](c3ccccc3)[C@H](c3ccccc3)OC(=O)[C@H]2[C@@H]1C(=O)Nc1nc2ccccc2s1)C(=O)OC | 1.51 | 2.09 (inactive) | 0.932 (inactive) | -0.983 (inactive) | 2.98 (inactive) | 3.16 (inactive) | 1.01 (inactive) | 0.824 (inactive) | -0.257 | -0.138 | 0.081 (inactive) | 0.54 | -1.79 | 0.63 (inactive) | -0.378 (inactive) | -0.763 (inactive)
8 | Cc1ccc(S[C@]2(C(=O)NCCCN(C)C)CC(=O)N(Cc3cc(C(F)(F)F)cc(C(F)(F)F)c3)[C@@H]2c2ccc(CO)cc2I)cc1 | -0.274 | -4.35 (inactive) | -3.04 (inactive) | -0.0868 (inactive) | 0.323 (inactive) | -0.514 (inactive) | 0.392 (inactive) | 0.786 (inactive) | -2.62 | -0.0795 | -0.773 (inactive) | -0.878 | 0.227 | -3.31 (inactive) | 0.522 (inactive) | 0.201 (inactive)
9 | O=C(NCCO)C1=C[C@H](Oc2ccccc2I)[C@@H](O)[C@H](N(Cc2ccco2)C(=O)Cc2ccccc2)C1 | -1.23 | -0.279 (inactive) | -0.123 (inactive) | 1.06 (inactive) | -0.848 (inactive) | 0.552 (inactive) | -0.49 (inactive) | -0.666 (inactive) | -0.328 | -0.052 | 0.143 (inactive) | -1.13 | -1.32 | -2.48 (inactive) | 0.0831 (inactive) | 0.304 (inactive)

Reference: PubChem BioAssay
